Measurements reported in PubChem BioAssay (NCATS).
“And” between values parts separate entries of the source, which are not always exact repeats. Equal values may be shown once. Results filed as inconclusive are left out. Unmarked numbers belong to inactive results. The source made the active and inactive calls. The call rests on the fitted dose curve; in most records, active means well fitted curve in the direction sought with a large enough effect; inconclusive means small, poorly fitted or top-dose-only effect, or another doubt; inactive means no such curve, though single readings can be large; an effect the other way counts as inactive or inconclusive.

Experiments:
[1] = Viability qHTS for spleen associated tyrosine kinase inhibitor (SYKi) naive MV4-11 cells (AID 1963823); further: nearly all actives have a fitted effect of over 40% in size
Summary of the method: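 Seeding of 500 SYKi-naive MV4-11 cells per well onto pre-dispensed compounds preceded a 72 hr incubation at 37 C. Luminescent CellTiter-Glo signal, read after 10 min at room temperature, reflected viable cells.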

[2] = Viability qHTS for spleen associated tyrosine kinase inhibitor (SYKi) drug resistant MV4-11 cells (AID 1963824); further: nearly all actives have a fitted effect of over 35% in size
Summary of the method: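 CellTiter-Glo luminescence, read 10 min after reagent addition, reports viability after a 72 hr compound exposure. Cells are an MV4-11 line made resistant to SYK inhibition, seeded at 500 per well onto compound-containing plates.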

[3] = Cellular viability qHTS for adrenocortical cancer (ACC) cell line NCI-H295R (AID 1963990); further: nearly all actives have a fitted effect of over 60% in size
Summary of the method: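 Viability of NCI-H295R after 48 h of treatment (final up to 46 uM) measured through cellular ATP luminescence.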

[4] = Cellular viability qHTS for adrenocortical cancer (ACC) cell line SW-13 (AID 1963989); conditions: SW-13 ACC cells viability, CellTiter-Glo, 48 h; activity (max response): stronger effect = lower value; further: nearly all actives have a fitted effect of over 65% in size;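 on activity (max response): cells grown in serum-free medium with ITS supplement; on the % scale 0 is the no-effect control and ±100 the full control effect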
Summary of the method: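 Here, serum-free SW-13 cultures were dosed up to 46 uM. Following 48 h, ATP-dependent luminescence (CellTiter-Glo) reported viable cells, and logistic modeling produced IC50 values.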
Potency means the concentration at half of the fitted maximal effect.

| SMILES | Potency [1] | Potency [2] | Potency [3] | activity (max response) [4] [%] | Potency [4] |
| --- | --- | --- | --- | --- | --- |
| Cc1ccc(Nc2nnc(Cc3ccncc3)c3ccccc23)cc1Br | 14.8 µM (active) | 10.5 µM (active) | inactive |  |  |
| CC/C(=C(/CC)c1ccc(O)cc1)c1ccc(O)cc1 | 16.6 µM (active) | 18.6 µM (active) | 3.66 µM (active) and 8.91 µM (active) |  |  |
| COc1ccc(NS(=O)(=O)c2ccc(N)cc2)nn1 | inactive | inactive | inactive |  |  |
| CCOc1cc2ncc(C#N)c(Nc3ccc(OCc4ccccn4)c(Cl)c3)c2cc1NC(=O)/C=C/CN(C)C | 126 nM (active) and 525 nM (active) | 224 nM (active) and 525 nM (active) | 2 µM (active) |  |  |
| O=C(CCCCCCC(=O)N/N=C/c1ccc(N(c2ccccc2)c2ccccc2)cc1)NO | 4.17 µM (active) | 4.17 µM (active) | 0.631 µM (active) |  |  |
| CCOC(=O)c1ccc(N)cc1 | inactive | inactive | inactive |  |  |
| COc1ccc2cc1Oc1ccc(cc1)C[C@H]1c3c(cc4c(c3Oc3cc5c(cc3OC)CCN(C)[C@@H]5C2)OCO4)CCN1C | 11.9 µM (active) | 9.44 µM (active) | 18.4 µM (active) |  |  |
| CCNC(=O)C#Cc1ccc2c(C(=Nc3ccc(CN(C)C)cc3)c3ccccc3)c(O)[nH]c2c1 | 0.0126 µM (active) | 0.0317 µM (active) | 2.85 µM (active) |  |  |
| Cc1ccc2c(Cl)cc(Cl)c(O)c2n1 | inactive | inactive | inactive | 9.37 |  |
| CC(=O)OC[C@H]1O[C@@](COC(C)=O)(O[C@H]2O[C@H](COC(C)=O)[C@@H](OC(C)=O)[C@H](OC(C)=O)[C@H]2OC(C)=O)[C@@H](OC(C)=O)[C@@H]1OC(C)=O | inactive | inactive | inactive |  |  |
| CCOc1ccc(Cc2cc([C@@H]3O[C@H](CO)[C@@H](O)[C@H](O)[C@H]3O)ccc2Cl)cc1 | inactive | 18.6 µM (active) | inactive |  |  |
| Cn1cncc1C(N)(c1ccc(Cl)cc1)c1ccc2c(c1)c(-c1cccc(Cl)c1)cc(=O)n2C (stereo not drawn) | 1.05 µM (active) | 1.86 µM (active) | 3.55 µM (active) |  | 6.31 µM (active) |
| COC(=O)[C@H]1[C@@H](O)[C@@]2(O)c3c(OC)cc(O[C@@H]4O[C@@H]([C@@H](O)CO)CO[C@H]4OC)cc3O[C@@]2(c2ccc(OC)cc2)[C@@H]1c1ccccc1 | 2.35 µM (active) | 1.66 µM (active) | inactive |  |  |
| C[C@H]1[C@H](NC(=O)/C(=N/OC(C)(C)C(=O)O)c2csc(N)n2)C(=O)N1S(=O)(=O)O (stereo in doubt) | inactive | inactive | inactive |  |  |
| CCCCOc1ccc(C(=O)CCN2CCCCC2)cc1 | 21.1 µM (active) | 16.8 µM (active) | 8.2 µM (active) |  |  |
| CCc1cc(C(N)=O)ccc1-n1nc(C(C)C)c2c(-n3cnc(-c4cnn(C)c4)c3)ccnc21 | 0.372 µM (active) | 0.59 µM (active) | 7.94 µM (active) |  |  |
| CC[C@@]1(O)C(=O)OCc2c1cc1n(c2=O)Cc2c-1nc1ccccc1c2/C=N/OC(C)(C)C | 0.0084 µM (active) | 0.006 µM (active) | inactive |  | 0.013 µM (active) |
| CC(C)N(CCC(=O)c1ccc2ccccc2c1)Cc1ccccc1 | 2.35 µM (active) | 2.95 µM (active) and 1.84 µM (active) | 14.1 µM (active) |  |  |
| COc1cc(C(=O)N2CCCCCCC2)cc(OC)c1OC | inactive | inactive | inactive | 6.12 |  |

| SMILES | Potency [1] | Potency [2] | Potency [3] | activity (max response) [4] [%] | Potency [4] |
| --- | --- | --- | --- | --- | --- |
| C=C1C(=O)O[C@@H]2[C@H]3O[C@]3(C)CC/C=C(\C)CC[C@@H]12 | 2.35 µM (active) | 1.86 µM (active) | 10 µM (active) |  |  |
| C=CCc1cccc(/C=N/NC(=O)CN2CCN(Cc3ccccc3)CC2)c1O | 7.42 µM (active) | 6.61 µM (active) | 10 µM (active) |  |  |
| O=S(=O)(c1cccc2c(I)cccc12)N1CCCNCC1 | 7.42 µM (active) | 16.4 µM (active) | 25.1 µM (active) |  |  |
| CC(C)COC(=O)c1ccc(N)cc1 | inactive | inactive | inactive | 4.68 |  |
| O=C(CCN1CCC(c2ccccc2)C1)c1ccc2c(c1)OCCO2 (stereo not drawn) | 7.5 µM (active) | 10.6 µM (active) | 6.51 µM (active) |  |  |
| Cn1cc(-c2cnn3c(N)c(Br)c(C4CCCNC4)nc23)cn1 (stereo not drawn) | 0.291 µM (active) | 0.461 µM (active) | inactive |  |  |
| CCS(=O)(=O)CCn1c([N+](=O)[O-])cnc1C | inactive | inactive | 25.9 µM (active) |  |  |
| CC(C)(O)CC[C@@H](O)[C@](C)(O)[C@H]1CC[C@@]2(O)C3=CC(=O)[C@@H]4C[C@@H](O)[C@@H](O)C[C@]4(C)[C@H]3CC[C@]12C | inactive | inactive | inactive | 9.11 |  |
| CC(C)=CCC[C@](C)(O[C@@H]1O[C@H](CO[C@@H]2O[C@H](CO)[C@@H](O)[C@H](O)[C@H]2O)[C@@H](O)[C@H](O)[C@H]1O)[C@H]1CC[C@]2(C)[C@@H]1[C@H](O)C[C@@H]1[C@@]3(C)CC[C@H](O[C@@H]4O[C@H](CO)[C@@H](O)[C@H](O)[C@H]4O[C@@H]4O[C@H](CO)[C@@H](O)[C@H](O)[C@H]4O)C(C)(C)[C@@H]3CC[C@]12C | inactive | inactive | inactive | -6.63 |  |
| Cc1cc(=O)[nH]c(=S)[nH]1 | inactive | inactive | inactive |  |  |
| CN(C)Cc1cccc(N=C(c2ccccc2)c2c(O)[nH]c3cc(C(N)=O)ccc23)c1 | 0.468 µM (active) | 2.91 µM (active) and 1.18 µM (active) | inactive |  |  |
| O=C(O)CCCC[P+](c1ccccc1)(c1ccccc1)c1ccccc1 | inactive | inactive | inactive |  |  |
| N#CN1CCC[C@@H](n2nc(-c3ccc(Oc4ccc(F)cc4F)cc3)c(C(N)=O)c2N)C1 | 13 µM (active) | 18.6 µM (active) | inactive |  |  |
| CC(C(=O)O)c1ccc2c(c1)[nH]c1ccc(Cl)cc12 (stereo not drawn) | inactive | inactive | inactive |  |  |
| COCC(=O)O[C@]1(CCN(C)CCCc2nc3ccccc3[nH]2)CCc2cc(F)ccc2[C@@H]1C(C)C | 21.1 µM (active) | 13.3 µM (active) | 16.4 µM (active) |  |  |
| COc1ccc2c(c1)CCCC2=O | inactive | inactive | inactive |  |  |
| COc1cc(-c2cc(-c3ccc(N4CCNCC4)cc3)cnc2C)cc(OC)c1OC | 7.42 µM (active) | 8.33 µM (active) | inactive |  |  |
| CC(C)[N+](C)(C)CC(O)COc1cccc2ccccc12 (stereo not drawn) | inactive | inactive | inactive |  |  |
| NC(=O)NS(=O)(=O)c1ccc(Cl)cc1 | inactive | inactive | inactive |  |  |

| SMILES | Potency [1] | Potency [2] | Potency [3] | activity (max response) [4] [%] | Potency [4] |
| --- | --- | --- | --- | --- | --- |
| C[C@]12CC[C@@H]3c4ccc(O)cc4CC[C@H]3[C@@H]1CC[C@@H]2O | 16.6 µM (active) | 14.8 µM (active) | 7.94 µM (active) |  |  |
| CCN1CCCC(OC(=O)C(c2ccccc2)c2ccccc2)C1 (stereo not drawn) | inactive | inactive | inactive |  |  |
| Cc1sc2c(c1C)C(c1ccc(Cl)cc1)=N[C@@H](CC(=O)Nc1ccc(OCCOCCOCCOCCNc3cccc4c3C(=O)N(C3CCC(=O)NC3=O)C4=O)cc1)c1nnc(C)n1-2 (stereo partly drawn) | inactive | 0.0166 µM (active) | 3.98 µM (active) |  |  |
| CCO[C@@H]1O[C@H](C(COCc2ccccc2)OCc2ccccc2)[C@H](OCc2ccccc2)[C@H]1O (stereo partly drawn) | 15 µM (active) | 11.9 µM (active) | 23.1 µM (active) |  |  |
| O=C(c1ccc(Nc2nc(C3CC3)cn3c(-c4cn[nH]c4)cnc23)c(F)c1)N1CCOCC1 | 1.05 µM (active) | 1.66 µM (active) | 7.94 µM (active) |  |  |
| O=C(Nc1ccc(Oc2ccc(Cl)cc2)c(Cl)c1)c1cc(I)cc(I)c1O | inactive | inactive | 20.6 µM (active) |  |  |
| Cc1nc(-c2cn3c(n2)-c2ccc(-c4cnn(C(C)(C)C(N)=O)c4)cc2OCC3)n(C(C)C)n1 | 0.148 µM (active) | 2.59 µM (active) | 2.51 µM (active) |  |  |
| Clc1ccc(-c2nc3sccn3c2/C=N/OCc2ccc(Cl)c(Cl)c2)cc1 | inactive | inactive | inactive |  |  |
| Cc1c[nH]c(/C=C2\C(=O)Nc3ccccc32)c1CCC(=O)O | 0.468 µM (active) | 1.16 µM (active) and 1.32 µM (active) | inactive |  |  |
| O=C(NCCCNc1nc(Nc2cccc(CN3CCOCC3)c2)ncc1C1CC1)C1CCC1 | 0.132 µM (active) | 0.291 µM (active) | inactive |  |  |
| O=C(NCCc1c[nH]c2ccccc12)c1cccnc1 | 0.0019 µM (active) | inactive | inactive |  |  |
| NC(CC1c2ccccc2Oc2ccccc21)(C(=O)O)C1CC1C(=O)O (stereo not drawn) | inactive | inactive | inactive |  |  |
| Cc1nnc(C[C@@H]2C=C(c3ccc(Cl)cc3)c3ccccc3-n3c(C)nnc32)o1 | 0.235 µM (active) | 0.296 µM (active) | 6.31 µM (active) |  |  |
| CCCC(CCC)C(=O)Nc1ccn([C@@H]2O[C@H](CO)[C@@H](O)C2(F)F)c(=O)n1 | 0.411 µM (active) | 0.58 µM (active) | inactive |  |  |
| O=C(O)Cn1c(C(=O)Nc2nc(-c3ccccc3Cl)cs2)cc2ccccc21 | inactive | inactive | inactive |  |  |
| Cc1[nH]c(/C=C2\C(=O)Nc3ccc(S(=O)(=O)Cc4c(Cl)cccc4Cl)cc32)c(C)c1C(=O)N1CCC[C@@H]1CN1CCCC1 | 0.934 µM (active) | 1.86 µM (active) | 7.08 µM (active) |  |  |
| CCC(=O)N1CCOc2c(cc(-c3cc(OC)cc(OC)c3)cc2C(=O)N[C@H]2CCCN(C)C2)C1 | 16.6 µM (active) | 9.34 µM (active) | inactive |  |  |
| COC(=O)C1=C(C)NC(COC(N)=O)=C(C(=O)OC(C)C)C1c1cccc(Cl)c1Cl (stereo not drawn) | 21.1 µM (active) | 14.6 µM (active) | 20.6 µM (active) |  |  |
| CCN(CC)CCOc1ccc(/C(=C(\Cl)c2ccccc2)c2ccccc2)cc1 | 9.44 µM (active) and 8.2 µM (active) | 10.6 µM (active) and 10.3 µM (active) | 7.31 µM (active) |  |  |
